A selection: hits, their analogues and other compounds. The true share with any hit is near 10%.
RORgamma inh = inhibitors of mouse ROR gamma transcriptional activity; Potency, µM (highest dose often 53.6 µM), for the others: top-dose activity change, negative = inhibition, most hits filed as inhibitors; 5.4% of 310,000 active; Drosophila S2 Gal4-RORgamma UAS-luciferase reporter, 20 h; AID 2551; note: % is set by controls: 0 for no effect and ±100 for the full control effect; nearly all actives have a fitted effect of over 60% in size
Target sequence (P51450 whole entry, looked up, the tested form may be a part): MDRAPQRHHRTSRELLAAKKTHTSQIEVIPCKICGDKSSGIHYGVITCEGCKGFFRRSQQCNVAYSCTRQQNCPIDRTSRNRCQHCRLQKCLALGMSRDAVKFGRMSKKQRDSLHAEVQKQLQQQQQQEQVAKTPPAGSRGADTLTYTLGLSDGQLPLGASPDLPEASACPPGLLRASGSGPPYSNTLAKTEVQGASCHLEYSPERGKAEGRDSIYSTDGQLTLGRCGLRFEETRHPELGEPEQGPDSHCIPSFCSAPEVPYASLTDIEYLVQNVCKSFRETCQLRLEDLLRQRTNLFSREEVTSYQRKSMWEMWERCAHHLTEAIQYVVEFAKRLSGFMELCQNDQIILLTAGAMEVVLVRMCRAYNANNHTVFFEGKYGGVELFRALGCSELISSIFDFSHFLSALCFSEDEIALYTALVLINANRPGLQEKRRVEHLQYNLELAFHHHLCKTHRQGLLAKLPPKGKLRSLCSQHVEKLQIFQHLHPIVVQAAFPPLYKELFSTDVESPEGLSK
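In this cell-based reporter format, copper sulfate (700 uM final) drives Gal4–ROR gamma fusion expression from a metallothionein promoter in Drosophila Schneider cells; compounds preincubated 1 hr, reporter read after 20 hr at ambient temperature.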
ELG1 repair inh = blocks ELG1-dependent DNA repair in HEK293T cells | HEK293T ELG1-luciferase reporter, luminescence, 16 h; DNA damage induced by 5-fluorouridine | Potency, µM (highest dose often 46.1 µM), for inactives: at the highest dose activity change, negative = inhibition, actives largely listed as inhibitors | 2.3% of 330,000 active; note: % is set by controls: 0 for no effect and ±100 for the full control effect; nearly all actives have a fitted effect of over 55% in size
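In this reporter screen, reduction of luminescence relative to DMSO vehicle indicated activity. Compounds and 5-fluorouridine were added together to 2,000 cells per well, incubated for 16 hr at 37 °C, then developed with ONE-Glo.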
MCF10A rereplic = DNA re-replication induction in MCF 10a cells. MCF 10A DNA re-replication, Hoechst nuclear intensity, 48 h. Potency, µM (highest dose often 46.1 µM), without a hit: top-dose activity, positive = re-replication, most hits filed as activators. 2.9% of 350,000 active; note: % of control where 0% means no effect; nearly all actives have a fitted effect of over 50% in size
SW480 rerep = inducers of DNA re-replication in SW480 colon cancer cells. SW480 DNA re-replication, Hoechst DNA content imaging, 48 h. Potency, µM (titrated, usually from 46.1 µM), for inactives: at the top dose re-replication activation, actives largely listed as activators. 1.8% of 340,000 active. AID 624297; note: % of control where 0% means no effect; nearly all actives have a fitted effect of over 55% in size
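Treated cells incubate 48 hr (37 C, 5% CO2), are stained 40 min with Hoechst, and nuclear fluorescence is enumerated; a rise in nuclei with high DNA signal marks re-replication.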
VP16 counter = counter-screen for ROR gamma inhibitors: Gal4-VP16 reporter. Drosophila S2 Gal4-VP16 UAS-luciferase, luminescence, 20 h. Potency, µM (highest dose often 53.6 µM), for the others: at the highest dose activity, negative = inhibition, hits mostly inhibitors. 3.5% of 310,000 active. AID 2546;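 note: Gal4-VP16 expression switched on by copper sulfate through the metallothionein promoter; % is set by controls: 0 for no effect and ±100 for the full control effect; nearly all actives have a fitted effect of over 50% in size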
* = called active by the depositor; ? = inconclusive; . = not tested or not shown; ! = not confirmed by another sample; [ ] = another dose, or the depositor's remark. Calls come from the whole dose curve; as a rule, active = well fitted curve in the direction sought with a large enough effect; inconclusive = small, poorly fitted or top-dose-only effect, or another doubt; inactive = no such curve, though single readings can be large; an effect the other way counts as inactive or inconclusive. Potency is the fitted concentration of half-maximal effect.

SMILES	RORgamma inh	ELG1 repair inh	MCF10A rereplic	SW480 rerep	VP16 counter
C[C@H]1COC2=C1C(=O)C(=O)c1c2ccc2c1CCCC2(C)C	-8.3%	?	18.4µM*	?	-11.3%
Cn1c(O)c(/C=N/NC(=O)c2ccncc2)c(=O)n(C)c1=S	0.0%	1.0%	9.2µM*	8.2µM*	-11.4%
CC(=O)N1CCN(c2ccc(OC[C@@H]3CO[C@@](Cn4ccnc4)(c4ccc(Cl)cc4Cl)O3)cc2)CC1	0.7%[16.9 µM]	.	23.7%	-5.1%	-7.6%[17 µM]
O=C(N/N=C/c1c(O)n(Cc2ccccc2)c(=O)[nH]c1=O)c1ccncc1	-38.5%	-3.8%	0.7%	-8.1%	-18.7%
C[C@]12CC[C@@H](O)CC1=CCC1C2CC[C@@]2(C)C1CC[C@@H]2N (some centres not stated)	.	9.0%	?	?	.
O=C1CC2OCC=C3CN4CC[C@]56c7ccccc7N1[C@H]5[C@H]2C3C[C@H]46 (some centres not stated)	4.3%	.	.	.	-1.0%
COC(=O)NC/C=C\c1nc(CC/C=C\C(=O)O[C@H]2C[C@H]3CC(=O)O[C@@H](/C=C\CC(C)C)C[C@@H]4CC[C@H](C)[C@H](C[C@@H](OC)C[C@H](C2)O3)O4)co1	0.0056µM*	.	.	.	?
CC12CCC(O)CC1CCC1C2CCC2(C)C(C3=CC(=O)OC3)CCC12O (configuration not stated)	.	.	?	5.8µM*	.
CCOC(=O)C1=Nc2ccccc2/C1=C\c1c(O)n(C)c(=O)n(C)c1=O	36.9%	20.6µM*	?	?	3.5%
CCOC(=O)N(C)C(=O)CSP(=S)(OCC)OCC	-9.3%	.	.	.	7.0%
CN(Cc1ccccc1)C(=O)c1ccc(NC(=O)C2CCN(C(=O)OC(C)(C)C)CC2)cc1	.	10.3µM*	-4.7%	5.9%	.
COc1c(C)cc(C(=O)C2CCCN(Cc3ccccn3)C2)cc1C (configuration not stated)	2µM*	?	?	-1.2%	10µM*
COC(=O)COc1cc(Cl)c(Cl)cc1Cl	-17.6%	.	.	.	-6.0%
CC1CCC[C@H](O)CCCCCc2cc(O)cc(O)c2C(=O)O1 (some centres not stated)	?	?	1.3%	-38.7%	?
Cc1ccc(-n2c(O)c(/C=N/NC(=O)c3ccncc3)c(=O)[nH]c2=O)cc1	40.1%	13.3%	11.2%	-10.3%	4.3%
COCCNC(=O)c1c(N)n(CCC(C)C)c2nc3ccccc3nc12	0.0%	5.8µM*	3.26µM*	?	-0.4%
Cc1[nH]c2ccccc2c1C(=O)CN1CC=C(c2ccccc2)CC1	35.8%	-2.0%	18.4µM*	?	-2.6%
Cc1ccc2c(Cl)cc(Cl)c(O)c2n1	0.562µM*!	.	20.6µM*	10.3µM*	0.891µM*!
CC(C)N1CCN(Cc2cccc([N+](=O)[O-])c2)CC1	-0.4%	3.6%	0.8%	1.84µM*	-10.4%
CCC(C)(C)O	24.1%	.	.	.	-3.0%
C=C1[C@@H](C)[C@H]2[C@H](Cc3ccccc3)NC(=O)[C@]23OC(=O)/C=C/[C@H](O)CCC[C@@H](C)C/C=C/[C@H]3[C@@H]1O	5.9%	.	?	5.8µM*	3.0%
Cc1cccc(-n2c(C)n[nH]c2=S)c1C	15.8µM*	.	-4.5%	2.5%	?
Cc1ccc(OCCOc2cccc(C=C3C(=O)NC(=O)NC3=O)c2)c(C)c1	7.94µM*	?	12.0%	14.8%	3.98µM*
O=C1NC(=O)N(c2ccccc2)C(=O)/C1=C/C=C/c1ccco1	?	0.4%	?	14.6µM*	?
COc1ccc(C(=O)C2CCCN(Cc3cccc(C)n3)C2)c(OC)c1 (configuration not stated)	?	?	-15.9%	-28.3%	-22.5%
CCCCCCCCCCCCCCC[C@@H](O)[C@@H](N)COP(=O)(O)O	-1.2%	.	.	.	4.0%
O=C(c1ccccc1F)N1CCN(Cc2nc3sc4c(c3c(=O)[nH]2)CCCC4)CC1	0.0%	16.4µM*	10.0%	4.4%	-0.5%
Cc1c(C(=O)Nc2ccccc2)cc(-c2ccccc2)n1CCCN1CCOCC1	20.3%	-26.1%	1.9%	-10.4%	-6.0%
CCNC(=O)CCSc1nc2cc(Cl)ccc2o1	15.7%	17.4%	-1.6%	?	?
CCC#N	20.0%	.	.	.	-0.5%
